In PubChem BioAssay (NCATS):
Results filed as inconclusive are left out. Activity calls are given as the source filed them. Calls follow the shape of the dose curve; as a rule, active = well fitted cell-killing curve with a large enough effect; inconclusive = small, poorly fitted or top-dose-only effect, or effect the other way; inactive = flat fitted curve, though single readings scatter.

Assays:
Assay in all cases: Primary qHTS to identify gynecologic anti-cancer compounds using libraries of approved drugs and bioactive compounds (AID 1345084); also: nearly all actives have a fitted effect of over 55% in size
Details in all cases: Gynecologic cancer cell panel viability, ATPlite luminescence, 48 h; series mostly up to 57.5 µM
OV90 = tested on: OV90
Summary of the method: (§1)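 Cells, 1,000 per well, were allowed to settle for 16 h at 37 C before compound addition. Five concentrations were tested for 48 h, and viability was read by ATPlite luminescence after 15 min at room temperature.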

PA-1 = tested on: PA-1
Summary of the method: as §1

Tov-21-G = tested on: Tov-21-G
Summary of the method: as §1

Tov112D = tested on: Tov112D
Summary of the method: as §1
% is scaled to controls: 0 for no effect and ±100 for the full control effect.

C=C(CO)C(=O)O[C@H]1C[C@@]23O[C@@H]2CC/C(=C/[C@H]2OC(=O)C(=C)[C@H]12)CO[C@H]3O
inactive: Potency (OV90) | Potency (PA-1) | Potency (Tov-21-G) | Potency (Tov112D)

CC1CCC2(C(=O)O)CCC3(C)C(=CCC4C5(C)C[C@@H](O)[C@@H](O)C(C)(CO)C5CCC43C)C2C1(C)O (some centres undefined)
inactive: Potency (OV90) | Potency (PA-1) | Potency (Tov-21-G) | Potency (Tov112D)

COc1cc(CO)cc(OC)c1O[C@@H]1O[C@H](CO)[C@@H](O)[C@H](O)[C@H]1O
inactive: Potency (OV90) | Potency (PA-1) | Potency (Tov-21-G) | Potency (Tov112D)

COc1c(-c2ccc(O)cc2)cc(OC)c2c1oc1cc(O)c(OC3OC(CO)C(O)C3O)cc12 (centres undefined)
inactive: Potency (OV90) | Potency (PA-1) | Potency (Tov-21-G) | Potency (Tov112D)

COc1cc(C2Oc3c(OC)cc(CCCO)cc3C2CO)ccc1O (centres undefined)
inactive: Potency (OV90) | Potency (PA-1) | Potency (Tov-21-G) | Potency (Tov112D)

Cc1ccc2[nH]c(=O)c(C3=NN(C(=O)CCC(=O)O)C(c4ccc(Br)cc4)C3)c(-c3ccccc3)c2c1 (centres undefined)
inactive: Potency (OV90) | Potency (PA-1) | Potency (Tov-21-G) | Potency (Tov112D)

C[C@H]1[C@@H](O)[C@H](O)C2[C@]3(C)C([C@@H](O)[C@H]4OC(=O)[C@@H]1[C@@]24C)[C@](C)(O)C=C[C@H]3O[C@@H]1O[C@H](CO)[C@@H](O)[C@H](O)[C@H]1O (some centres undefined)
inactive: Potency (OV90) | Potency (PA-1) | Potency (Tov-21-G) | Potency (Tov112D)

CCOC(=O)COc1ccc2c(c1)C[C@@H](NC[C@H](O)c1cccc(Cl)c1)CC2
inactive: Potency (OV90) | Potency (PA-1) | Potency (Tov-21-G) | Potency (Tov112D)

CC(C)C1(O)C=C2C(=O)CC3C(C)(C(=O)O)CCCC3(C)C2CC1 (centres undefined)
inactive: Potency (OV90) | Potency (PA-1) | Potency (Tov-21-G) | Potency (Tov112D)

Cc1cc(Cn2cnc3c2CC(C(=O)O)N(C(=O)C(c2ccccc2)c2ccccc2)C3)ccc1N(C)C (centres undefined)
inactive: Potency (OV90) | Potency (PA-1) | Potency (Tov-21-G) | Potency (Tov112D)

O=C(Nc1ccccc1)Nc1ccc(-c2ccc(C(=O)C3CCCC3C(=O)O)cc2)cc1 (centres undefined)
inactive: Potency (OV90) | Potency (PA-1) | Potency (Tov-21-G) | Potency (Tov112D)

CC1(C)CC[C@]2(C(=O)O[C@@H]3O[C@H](CO[C@@H]4O[C@H](CO)[C@@H](O)[C@H](O)[C@H]4O)[C@@H](O)[C@H](O[C@@H]4O[C@H](CO)[C@@H](O)[C@H](O)[C@H]4O)[C@H]3O)[C@H](O)C[C@]3(C)C(=CCC4[C@@]5(C)CC[C@H](O[C@@H]6OC[C@@H](O)[C@H](O)[C@H]6O)[C@@](C)(C(=O)O)C5CC[C@]43C)[C@@H]2C1 (some centres undefined)
inactive: activity change, negative = cytotoxicity (OV90) 6.96% [at 11.6 µM] | activity change, negative = cytotoxicity (PA-1) 0.131% [at 11.6 µM] | activity change, negative = cytotoxicity (Tov-21-G) 3.95% [at 11.6 µM] | activity change, negative = cytotoxicity (Tov112D) -6.08% [at 11.6 µM]

CC(=O)OC1(C)CC(O)C2(O)C=COC(OC3OC(CO)C(O)C(O)C3O)C12 (centres undefined)
inactive: Potency (OV90) | Potency (PA-1) | Potency (Tov-21-G) | Potency (Tov112D)

C/C=C(\C)C(=O)OC[C@H]1O[C@H](O[C@H]2O[C@H](CO)[C@@H](O)[C@H](O)[C@H]2O[C@@H]2O[C@H](CO)[C@@H](O)[C@H](O)[C@H]2O)[C@H](O[C@@H]2O[C@H](CO)[C@@H](O)[C@H](O)[C@H]2O)[C@@H](O)[C@@H]1O
inactive: Potency (OV90) | Potency (PA-1) | Potency (Tov-21-G) | Potency (Tov112D)

CC[C@@H]1[C@H]2CCCCN3C(=O)C[C@H]([C@@H]4[C@H]1OC(=O)[C@H]4C)[C@@H]23
inactive: Potency (OV90) | Potency (PA-1) | Potency (Tov-21-G) | Potency (Tov112D)

CSCC1OC(n2cnc3c(N)ncnc32)C(O)C1O (centres undefined)
inactive: Potency (OV90) | Potency (PA-1) | Potency (Tov-21-G) | Potency (Tov112D)

O=C1NC(=O)/C(=C/c2cccc(C(F)(F)F)c2)S1
inactive: Potency (OV90) | Potency (PA-1) | Potency (Tov-21-G) | Potency (Tov112D)

CC(C)(O)C1CC=C(C(=O)OC[C@H]2O[C@@H](Oc3cc(C(=O)O)cc(O)c3O)[C@H](O)[C@@H](O)[C@@H]2O)CC1 (some centres undefined)
inactive: Potency (OV90) | Potency (PA-1) | Potency (Tov-21-G) | Potency (Tov112D)

CC1(C)C[C@H]2C=C(C=O)[C@]3(C(=O)O)C[C@]3(C)[C@H]2C1
inactive: Potency (OV90) | Potency (PA-1) | Potency (Tov-21-G) | Potency (Tov112D)

CC1CCC2(NC1)OC1C(O)C3C4CCC5CC(O[C@@H]6O[C@H](CO)[C@@H](O)[C@H](O)[C@H]6O[C@@H]6O[C@@H](C)[C@H](O)[C@@H](O)[C@H]6O)CCC5(C)C4CCC3(C)C1C2C (some centres undefined)
inactive: Potency (OV90) | Potency (PA-1) | Potency (Tov-21-G) | Potency (Tov112D)

CC1(C)CC(NC(=O)C(=O)Nc2ccc(Cl)cc2)CC(C)(C)N1
inactive: Potency (OV90) | Potency (PA-1) | Potency (Tov-21-G) | Potency (Tov112D)

COC(=O)C1=CO[C@@H](O[C@@H]2O[C@H](CO)[C@@H](O)[C@H](O)[C@H]2O)[C@H]2[C@@H]1[C@H](O)C[C@]2(C)O
inactive: Potency (OV90) | Potency (PA-1) | Potency (Tov-21-G) | Potency (Tov112D)

CC(NC(=O)[C@H](Cc1ccccc1)NC(=O)OCc1ccccc1)C(=O)CF (some centres undefined)
inactive: Potency (OV90) | Potency (PA-1) | Potency (Tov-21-G) | Potency (Tov112D)

Nc1nc2c(nc(Sc3ccc(Cl)cc3)n2[C@@H]2O[C@@H]3COP(=O)(O)O[C@H]3[C@H]2O)c(=O)[nH]1
inactive: Potency (OV90) | Potency (PA-1) | Potency (Tov-21-G) | Potency (Tov112D)

C/C=C(/C)C(=O)OC1C(OC(C)=O)C23C(O)OC4(CCC5C6(C)CCC(OC7OC(C(=O)O)C(O)C(OC8OC(CO)C(O)C(O)C8OC8OC(C)C(O)C(O)C8OC8OCC(O)C(O)C8O)C7OC7OC(CO)C(O)C(O)C7O)C(C)(C)C6CCC5(C)C4(C)CC2OC(C)=O)C3CC1(C)C (centres undefined)
inactive: activity change, negative = cytotoxicity (OV90) 3.74% [at 6.55 µM] | activity change, negative = cytotoxicity (PA-1) -0.0173% [at 6.55 µM] | activity change, negative = cytotoxicity (Tov-21-G) -4.78% [at 6.55 µM] | activity change, negative = cytotoxicity (Tov112D) 1.18% [at 6.55 µM]

CC(C)c1ccc2c(c1)C(O)CC1C(C)(CO)CCCC21C (centres undefined)
inactive: Potency (OV90) | Potency (PA-1) | Potency (Tov-21-G) | Potency (Tov112D)
